# Measurements: PubChem BioAssay
# Calls of active or inactive are those of the source.
# Experiments:
# [1] = binders of probe aFSTL3 on microarray, primary screen, stem cell growth factor project, biochemical, small-molecule microarray, fluorescence 635/667 (AID 1064); details: higher = more signal;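 further: measures binding of the biotinylated anti-FSTL3 antibody to printed compounds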
# [2] = binders from COS7 lysate, DM2A8 probe, primary screen, torsin A project, cell lysate, small-molecule microarray, fluorescence 635/667 (AID 1065); details: higher = more signal, COS7 lysate expressing mutant human TOR1A
# [3] = binders of probe aFGF2 on microarray, primary screen, stem cell growth factor project, biochemical, small-molecule microarray, fluorescence 635/667 (AID 1067); details: higher = more signal;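 further: measures binding of biotinylated aFGF2 protein to printed compounds on slides; z-score merges feature fluorescence and signal-to-noise across triplicate slides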
# [4] = binders of probe aFGF10 on microarray, primary screen, stem cell growth factor project, biochemical, small-molecule microarray, fluorescence 635/667 (AID 1071); details: higher = more signal;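 further: score merges 667 nm spot intensity and signal to noise from triplicate slides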
# [5] = molecular target: Neurogenic locus notch homolog protein 2 (Homo sapiens) (UniProt Q04721); experiment: Notch2 binders on small-molecule microarrays, primary screen, biochemical, small-molecule microarray, 635 nm fluorescence, stem cell growth factors (AID 1073); details: Notch2 binding, higher = more signal
# [6] = molecular target: Pro-neuregulin-1, membrane-bound isoform (Homo sapiens) (UniProt Q02297); experiment: NRG1 binders on small-molecule microarrays, primary screen, psychiatric disease protein project, biochemical, small-molecule microarray, fluorescence 635/667 (AID 1075); details: NRG1 binding, 635 nm fluorescence, higher = more signal;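 further: score combines 667 nm spot fluorescence with signal to noise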
# [7] = test system: Neuregulin-1 EGF-like domain; experiment: binders of neuregulin-1 EGF-like domain, primary screen, biochemical, small-molecule microarray, 635 nm fluorescence (AID 1081); details: small-molecule microarray binding, higher = more signal;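 further: binding of the protein to compounds printed on small-molecule microarray slides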
# [8] = FRG1 promoter luciferase signal modulators, primary screen, FRG1 inhibition for FSHD, cell-based, C2C12 myotubes, firefly/Renilla luciferase, luminescence (AID 1084); details: higher = more signal, called active from +8 up or from −8 down
# [9] = binders of probe aFST on microarray, primary screen, stem cell growth factor project, biochemical, small-molecule microarray, fluorescence 635/667 (AID 1086); details: higher = more signal;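 further: score merges 667 nm fluorescence with signal-to-noise of each printed compound spot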
# [10] = binders of probe aHhip on microarray, primary screen, stem cell growth factor project, biochemical, small-molecule microarray, fluorescence 635/667 (AID 1087); details: higher = more signal;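 further: score merges spot fluorescence at 667nm with spot signal to noise ratio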
# [11] = test system: PRMT1 (protein arginine N-methyltransferase 1); experiment: PRMT1 binders on small-molecule microarrays, primary screen, biochemical, small-molecule microarray, 635 nm fluorescence (AID 1088); details: small-molecule microarray binding, higher = more signal;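 further: binding of Prmt1 protein to compounds spotted on small-molecule microarray slides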
# [12] = yeast growth modulation, basal conditions, primary screen, YJM789 clinical isolate, OD600, 24 h (AID 1089);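 further: growth of clinical yeast isolate S. cerevisiae YJM 789 seeded 1000 cells per well; test concentration not given here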; details: S. cerevisiae YJM789 growth, higher = more signal, called active from +8 up or from −8 down
# [13] = fission yeast growth modulation, primary screen, strain 972, OD600, 24 h, no modulator (AID 1090);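 further: basal condition with compound alone and no growth modifier present; test concentration not given here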; details: S. pombe 972 growth, higher = more signal, called active from +8 up or from −8 down
# [14] = S. cerevisiae growth modulation with rapamycin, primary screen, strain BY4716, OD600, 96 h (AID 1091); details: higher = more signal, called active from +8 up or from −8 down; further: test concentration not given here
# [15] = molecular target: Torsin-1A-interacting protein 2 (Homo sapiens) (UniProt Q8NFQ8); experiment: LULL1 binders on small-molecule microarray, primary screen, cell lysate, human LULL1 lysate, 635/667 nm fluorescence (AID 1092); details: hLULL1 lysate binding, 635 nm fluorescence, higher = more signal;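 further: probe is lysate of COS7 cells overexpressing human LULL1; score merges per-feature 667 nm fluorescence with signal-to-noise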
# [16] = E. coli growth modulation, two-sided OD650, primary screen, E. coli filamentation project, strain DRC41, 24 h (AID 1093); details: OD650, 24 h, higher = more signal, called active from +8 up or from −8 down;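 further: MC1000 strain lacking acrAB efflux and sulA so SOS filamentation is blocked; test concentration not given here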
# [17] = small-molecule microarray binders of probe aLefty2, primary screen, biochemical, biotinylated probe, 635/667 nm fluorescence (AID 1094); details: higher = more signal;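 further: score merges spot fluorescence near 667 nm with spot signal-to-noise ratio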
# [18] = test system: Noggin (protein binding on small-molecule microarray); experiment: Noggin binders on small-molecule microarray, primary screen, biochemical, 635/667 nm fluorescence (AID 1095); details: 635 nm fluorescence, higher = more signal;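 further: score merges 667 nm feature fluorescence with signal to noise over triplicate slides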
# [19] = molecular target: Neurogenic locus notch homolog protein 3 (Homo sapiens) (UniProt Q9UM47); experiment: NOTCH3 binders on small-molecule microarray, primary screen, biochemical, 635/667 nm fluorescence (AID 1096); details: NOTCH3 binding, 635 nm fluorescence, higher = more signal
# [20] = small-molecule microarray binders of probe aEGFR, primary screen, biochemical, biotinylated probe, 635/667 nm fluorescence (AID 1097); details: higher = more signal;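 further: probe is a biotinylated anti-EGFR antibody binding compounds printed on slides; score combines fluorescence near 667 nm and signal to noise of each spot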
# Pro-neuregulin-1, membrane-bound isoform (Homo sapiens), sequence (Q02297 whole entry, looked up, the tested form may be a part, canonical isoform): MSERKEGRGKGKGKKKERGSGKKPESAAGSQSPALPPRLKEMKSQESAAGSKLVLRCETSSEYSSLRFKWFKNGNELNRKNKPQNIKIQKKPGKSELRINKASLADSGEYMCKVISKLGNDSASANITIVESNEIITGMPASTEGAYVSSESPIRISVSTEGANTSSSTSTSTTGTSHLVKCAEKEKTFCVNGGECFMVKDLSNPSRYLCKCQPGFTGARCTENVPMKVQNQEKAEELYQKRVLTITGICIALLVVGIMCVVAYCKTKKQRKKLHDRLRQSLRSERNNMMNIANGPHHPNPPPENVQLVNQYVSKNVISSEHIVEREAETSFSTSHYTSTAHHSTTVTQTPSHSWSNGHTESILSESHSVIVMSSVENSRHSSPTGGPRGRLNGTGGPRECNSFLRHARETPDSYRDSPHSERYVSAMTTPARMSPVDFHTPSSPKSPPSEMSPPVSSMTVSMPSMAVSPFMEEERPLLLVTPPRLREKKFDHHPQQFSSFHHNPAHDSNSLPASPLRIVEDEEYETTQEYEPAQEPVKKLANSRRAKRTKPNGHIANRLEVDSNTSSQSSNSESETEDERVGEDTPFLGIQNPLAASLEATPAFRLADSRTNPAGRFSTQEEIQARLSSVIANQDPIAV
# Neurogenic locus notch homolog protein 3 (Homo sapiens), sequence (Q9UM47 whole entry, looked up): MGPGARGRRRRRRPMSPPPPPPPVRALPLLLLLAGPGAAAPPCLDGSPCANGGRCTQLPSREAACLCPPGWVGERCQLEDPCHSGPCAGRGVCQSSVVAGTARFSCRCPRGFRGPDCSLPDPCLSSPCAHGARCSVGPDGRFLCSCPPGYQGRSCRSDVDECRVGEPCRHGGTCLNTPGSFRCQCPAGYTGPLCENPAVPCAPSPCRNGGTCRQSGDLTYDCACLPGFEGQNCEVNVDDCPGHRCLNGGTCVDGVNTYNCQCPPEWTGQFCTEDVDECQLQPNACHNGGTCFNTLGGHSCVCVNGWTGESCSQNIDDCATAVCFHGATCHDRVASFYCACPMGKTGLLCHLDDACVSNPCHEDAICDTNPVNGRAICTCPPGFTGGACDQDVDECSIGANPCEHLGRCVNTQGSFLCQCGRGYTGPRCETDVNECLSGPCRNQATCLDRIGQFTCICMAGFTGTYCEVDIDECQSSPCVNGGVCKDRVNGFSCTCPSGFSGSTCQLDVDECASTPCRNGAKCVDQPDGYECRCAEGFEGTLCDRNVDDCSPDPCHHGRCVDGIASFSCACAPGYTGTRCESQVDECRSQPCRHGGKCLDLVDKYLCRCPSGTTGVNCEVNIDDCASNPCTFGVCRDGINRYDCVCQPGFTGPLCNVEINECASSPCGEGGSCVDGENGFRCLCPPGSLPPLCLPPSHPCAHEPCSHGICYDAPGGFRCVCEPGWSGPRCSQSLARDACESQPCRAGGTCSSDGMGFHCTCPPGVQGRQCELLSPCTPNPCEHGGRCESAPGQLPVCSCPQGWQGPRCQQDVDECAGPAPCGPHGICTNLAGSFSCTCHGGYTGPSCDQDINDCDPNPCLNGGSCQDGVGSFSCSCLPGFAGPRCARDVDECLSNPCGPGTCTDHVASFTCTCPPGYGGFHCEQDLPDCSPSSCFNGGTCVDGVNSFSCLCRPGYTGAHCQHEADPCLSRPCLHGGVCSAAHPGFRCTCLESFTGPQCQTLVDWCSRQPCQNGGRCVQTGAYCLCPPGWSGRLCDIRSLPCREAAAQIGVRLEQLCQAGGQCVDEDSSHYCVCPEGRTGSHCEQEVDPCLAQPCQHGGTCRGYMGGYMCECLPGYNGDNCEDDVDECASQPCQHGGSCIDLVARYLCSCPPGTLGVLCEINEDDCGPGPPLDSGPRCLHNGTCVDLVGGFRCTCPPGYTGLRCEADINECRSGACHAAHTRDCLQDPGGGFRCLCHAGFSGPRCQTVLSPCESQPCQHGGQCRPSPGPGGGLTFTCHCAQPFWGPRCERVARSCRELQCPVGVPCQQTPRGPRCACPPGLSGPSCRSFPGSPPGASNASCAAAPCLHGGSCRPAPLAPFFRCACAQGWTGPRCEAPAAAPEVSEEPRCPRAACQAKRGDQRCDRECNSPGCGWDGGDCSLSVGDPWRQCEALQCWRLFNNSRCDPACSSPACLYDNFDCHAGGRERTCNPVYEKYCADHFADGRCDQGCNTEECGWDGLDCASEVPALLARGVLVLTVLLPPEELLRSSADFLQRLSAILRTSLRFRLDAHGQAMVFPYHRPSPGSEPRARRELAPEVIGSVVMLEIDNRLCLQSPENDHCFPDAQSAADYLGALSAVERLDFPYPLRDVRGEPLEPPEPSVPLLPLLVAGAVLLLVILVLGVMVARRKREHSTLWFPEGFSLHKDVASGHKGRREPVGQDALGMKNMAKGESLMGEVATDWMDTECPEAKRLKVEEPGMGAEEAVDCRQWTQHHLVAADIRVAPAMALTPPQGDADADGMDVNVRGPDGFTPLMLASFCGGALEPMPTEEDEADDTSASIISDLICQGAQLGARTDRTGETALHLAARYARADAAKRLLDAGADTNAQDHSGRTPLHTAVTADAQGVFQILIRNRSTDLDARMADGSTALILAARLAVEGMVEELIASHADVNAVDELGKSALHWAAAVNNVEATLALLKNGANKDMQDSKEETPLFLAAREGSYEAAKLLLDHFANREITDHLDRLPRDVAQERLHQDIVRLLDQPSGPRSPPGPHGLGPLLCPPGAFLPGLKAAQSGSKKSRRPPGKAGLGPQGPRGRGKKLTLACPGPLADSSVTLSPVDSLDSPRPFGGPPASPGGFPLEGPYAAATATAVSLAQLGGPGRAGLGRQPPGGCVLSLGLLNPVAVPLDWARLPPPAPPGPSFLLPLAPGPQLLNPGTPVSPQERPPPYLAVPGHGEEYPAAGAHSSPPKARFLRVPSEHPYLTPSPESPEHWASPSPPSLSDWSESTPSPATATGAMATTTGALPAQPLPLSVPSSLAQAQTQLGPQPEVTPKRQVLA
# Torsin-1A-interacting protein 2 (Homo sapiens), sequence (Q8NFQ8 whole entry, looked up): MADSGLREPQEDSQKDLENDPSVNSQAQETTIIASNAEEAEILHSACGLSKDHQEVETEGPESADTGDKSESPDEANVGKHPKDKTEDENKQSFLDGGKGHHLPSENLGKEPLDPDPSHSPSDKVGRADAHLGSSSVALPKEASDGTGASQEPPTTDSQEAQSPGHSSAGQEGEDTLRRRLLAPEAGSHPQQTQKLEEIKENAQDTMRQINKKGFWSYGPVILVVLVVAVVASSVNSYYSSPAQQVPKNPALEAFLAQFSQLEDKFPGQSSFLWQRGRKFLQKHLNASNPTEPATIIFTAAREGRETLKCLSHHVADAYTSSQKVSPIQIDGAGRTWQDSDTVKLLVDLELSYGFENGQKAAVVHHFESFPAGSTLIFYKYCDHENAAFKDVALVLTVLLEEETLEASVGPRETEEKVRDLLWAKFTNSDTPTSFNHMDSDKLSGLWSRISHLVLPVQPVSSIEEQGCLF
SMILES,composite z-score [1],composite z-score [2],composite z-score [3],composite z-score [4],composite z-score [5],composite z-score [6],composite z-score [7],z-score [8],composite z-score [9],composite z-score [10],composite z-score [11],z-score [12],z-score [13],z-score [14],composite z-score [15],z-score [16],composite z-score [17],composite z-score [18],composite z-score [19],composite z-score [20]
COCCCNC(=O)[C@@]1(Sc2ccc(C)cc2)CC(=O)N(C(C)C)[C@@H]1c1ccc(CO)cc1I,0.438,-0.107,0.0854,0.606,-0.622,1.89,1.25,-1.2 (inactive),-0.307,-0.0581,1.31,-0.436 (inactive),-2.98 (inactive),0.445 (inactive),2.53,-2.04 (inactive),-0.0225,-0.926,-0.365,-0.21
Cc1ccc(F)cc1S(=O)(=O)N[C@@H]1CCN(Cc2cccc3[nH]ccc23)C1,1.05,0.871,-0.0894,0.513,0.37,1.38,0.379,-0.762 (inactive),-0.0112,-0.0994,0.317,0.84 (inactive),-1.02 (inactive),-0.639 (inactive),-0.466,-0.833 (inactive),-0.0728,0.586,0.56,0.137
C=CCC(OC(C)=O)[C@@H]1[C@@H](N(Cc2ccc(-c3cccc(C(F)(F)F)c3)o2)C(=O)c2cccc3ccccc23)c2cc(OCCCO)ccc2N1C(=O)Cc1ccc(OC)cc1 (stereo not given in full),-0.238,-0.125,-0.143,-0.0597,-0.386,0.0701,-0.398,0.317 (inactive),0.378,-0.179,0.224,0.504 (inactive),-0.117 (inactive),-0.296 (inactive),0.648,0.776 (inactive),0.0054,0.266,0.263,-0.133
COc1ccc([Si](C)(C)[C@@H]2[C@@H](CCn3cc([C@H](O)c4ccccc4)nn3)O[C@]3(C(=O)N(Cc4cccc(N5C(=O)c6cccc7cccc5c67)c4)c4ccccc43)[C@H]2C)cc1,0.022,-0.362,-0.146,-0.472,-0.643,0.173,0.741,-0.814 (inactive),-0.0472,-0.309,0.645,0.738 (inactive),1.21 (inactive),2.54 (inactive),0.98,-0.143 (inactive),-0.139,-0.319,-0.048,-0.182
CCOC(=O)C1=C[C@@H](C(C)(C)C)N(S(=O)(=O)c2ccc(C)cc2)[C@H]1c1cccc(Cl)c1,-0.308,0.314,0.0526,0.666,1.54,0.831,0.979,-2.24 (inactive),0.799,-0.14,1.4,1.74 (inactive),2.35 (inactive),3.04 (inactive),2.81,-0.695 (inactive),0.195,1.04,1.08,0.301
CC(C)[C@H]1NC(=O)[C@@]23C(=O)N[C@@H](Cc4ccccc4)C2[C@H](C)[C@@]2(C)O[C@H]2C3/C=C/CCC/C=C/CNC(=O)[C@H](Cc2ccccc2)NC1=O (stereo not given in full),-0.245,0.719,-0.147,-0.0587,0.046,1.57,1.22,0.966 (inactive),-0.419,-0.319,0.776,0.249 (inactive),-1.4 (inactive),-0.622 (inactive),2.47,0.139 (inactive),-0.232,1.22,0.419,-0.161
CCOC(=O)C1=CCC(c2ccccc2)N(S(=O)(=O)c2ccc([N+](=O)[O-])cc2)C1 (stereo not given),-0.239,-0.181,-0.112,0.154,1.17,-0.0979,0.549,-0.877 (inactive),0.06,0.0505,-0.411,0.687 (inactive),0.668 (inactive),1.25 (inactive),1.33,-0.319 (inactive),-0.0081,-0.578,0.0968,0.0506
CCOC(=O)C[C@H]1[C@H](OC(=O)c2ccccc2-c2ccccc2)[C@@H](NC(=O)c2ccc3ccccc3n2)c2cc(OCCCO)ccc2N1C(=O)c1ccccc1,-0.384,0.491,-0.0752,0.331,0.417,0.288,0.666,-0.764 (inactive),0.377,0.0401,1.01,1.2 (inactive),0.364 (inactive),1.61 (inactive),1.46,-0.943 (inactive),-0.149,0.54,0.797,-0.0084
CN(C)CCCCCCNC(=O)[C@@H]1C[C@@H]2C(=O)N[C@@H](CCCCN)C(=O)N2[C@@H]1c1ccc(O)cc1,3.77,1.82,0.939,1.2,1.65,2.91,1.53,0.918 (inactive),3.81,3.69,1.54,-0.38 (inactive),-3.54 (inactive),-0.958 (inactive),4.67,1.98 (inactive),1.87,2.25,1.02,1.31
COCCOC(=O)N1C(=O)[C@@]2(c3ccccc31)[C@H](c1ccc(OCCO)cc1)N1[C@H](c3ccccc3)[C@H](c3ccccc3)OC(=O)[C@H]1[C@@H]2C(=O)N1CCCCCCC1,4.01,2.82,1.05,1.52,1.86,3.07,1.54,-3.1 (inactive),3.82,2.75,1.54,0.178 (inactive),0.182 (inactive),2.92 (inactive),5.18,-0.504 (inactive),1.83,2.45,1,1.43
[N-]=[N+]=Nc1ccccc1C[C@@]1(C(=O)O)N=C(c2ccc(OCCCO)cc2)O[C@@H]1c1ccccc1N=[N+]=[N-],0.943,0.211,0.0171,0.325,1.37,1.95,1.21,-0.22 (inactive),1.36,-0.283,1.39,-1.05 (inactive),-0.613 (inactive),-1.67 (inactive),3.04,-0.679 (inactive),0.255,-0.414,1.09,0.0998
